# Shiga inhibitor: Shiga toxin inhibition; Vero cells, Shiga toxin protein synthesis inhibition reporter; 9.2% of 290,000 active; inhibition, % at 38.7 µM; in the data active = inhibition mostly above about 28%, no sharp cut-off; inactive = mostly below about 43%
# Cycloheximide cs: counter-screen hit for Shiga toxin inhibitors, cycloheximide. max response, %. 12% of 300,000 active. AID 2314. cell reporter, cycloheximide protein synthesis inhibition counterscreen; in the data active = max response mostly above about 13%, no sharp cut-off; inactive = mostly below about 14%; note: read at 38.3 µM for the half of the compounds with a filed dose
# Pf growth 96h: P. falciparum growth inhibition at 96 hours; P. falciparum luciferase reporter growth, 96 h; Potency, µM (top dose mostly 28.7 µM), most hits filed as inhibitors; 6.9% of 320,000 active; AID 504834
#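 Infected RBCs, 2% Hct / 0.05% parasitemia final; luciferase-reporter P. falciparum; cpd 96 h, 37 C, 5% CO2; luciferase detection reagent; luminescence.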
# Pf growth 48h: P. falciparum growth inhibition at 48 hours (one generation); P. falciparum luciferase growth in erythrocytes, 48 h; Potency, µM (top dose mostly 28.7 µM), hits mostly inhibitors; 5.9% of 310,000 active; AID 504832
#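 Luminescence readout; reporter = integrated firefly luciferase in P. falciparum. RBC culture at 2% hematocrit, 0.1% parasitemia final, 37 C/5% CO2; decreased signal taken as growth inhibition.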
# LASV entry inh: inhibitors of Lassa virus binding or cell entry. Lassa virus pseudotype entry inhibition, cell reporter. 1.2% of 300,000 active. AID 540256. Potency, µM (series often up to 37.9 µM), most hits filed as inhibitors; calls by dose curve; tested in HEK293 cells; note: nearly all actives have a fitted effect of over 50% in size
# Marburg entry inh: Marburg virus entry inhibition; 1.8% of 300,000 active; Marburg virus pseudotyped entry inhibition, cell reporter; Potency, µM (doses to about 37.8 µM), hits mostly inhibitors; calls by dose curve; tested in HEK293 cells
# A number is an active result; n = inactive; u = inconclusive; x = no result given. This is a sample that favours compounds with a hit; in the whole collection about 19% have one here. Unless noted, calls come from the whole dose curve; as a rule, active = well fitted inhibition curve with a large enough effect; inconclusive = small, poorly fitted or top-dose-only effect, or another doubt; inactive = no such curve, though single readings can be large or run the other way.
SMILES,Shiga inhibitor,Cycloheximide cs,Pf growth 96h,Pf growth 48h,LASV entry inh,Marburg entry inh
Cc1nc(-c2cccc(NS(=O)(=O)c3ccc4ccccc4c3)c2)cs1,n,n,u,n,n,n
O=C(c1cc(-c2ccncc2)nc2ccc(Br)cc12)N1CCN(Cc2ccc3c(c2)OCO3)CC1,n,n,n,10µM,n,u
Cc1ccc(CNc2nc3ccccc3n3nnnc23)cc1,n,n,n,n,n,u
COc1ccc2c(c1)C1(C)CC(C)(C)N2C(=O)N1c1ccccc1 (stereo not drawn),n,n,10µM,u,n,n
COc1cc(NC(=O)c2cccc(COCC(F)(F)C(F)F)c2)cc(OC)c1OC,n,n,n,n,u,u
COc1ccc(CCNC(=O)c2ccc3c(c2)N(Cc2ccc(F)cc2)CCS3)c(OC)c1,n,n,u,u,n,7.94µM
CS(=O)(=O)N1CCN(c2ccc(C(=O)NC34CC5CC(CC(C5)C3)C4)cc2[N+](=O)[O-])CC1,n,n,u,u,u,n
COc1cc2c(cc1OC)C(c1ccccc1)N(C(=O)c1ccccc1F)CC2 (stereo not drawn),n,n,u,x,x,x
O=C(Nc1ccc(N2CCOCC2)cc1)c1ccc([N+](=O)[O-])cc1,84.5,28.0,n,n,n,u
Cc1ccc(C(=O)Nc2ccc3nc(C)sc3c2)s1,112,43,x,n,u,n
Cn1c(SCC(=O)c2ccc(O)c(O)c2)nnc1-c1cccs1,n,26,u,u,x,x
Cc1ccccc1NC(=S)NCc1ccccc1,n,n,n,n,u,u
CCCn1c2ccccc2c2nnc(SCCN3CCOCC3)nc21,n,n,n,u,u,u
CC(C)(C)OC(=O)N1CCC(CNC(=O)c2ccc(F)cc2)CC1,n,n,n,1.7µM,n,n
Cc1ccc(Nc2nnc(-c3ccc4c(c3)OCO4)o2)c(C)c1,62,32,n,n,x,x
COc1ccc(Cl)cc1-n1c(=S)sc2c(=O)[nH]c(SCC(=O)C(C)(C)C)nc21,n,n,n,n,x,x
COc1ccccc1C(=O)Nc1ccc(N2CCN(S(C)(=O)=O)CC2)cc1,37.1,n,u,n,n,n
COc1ccc2nc(C)cc(SCC(=O)N/N=C/c3cccc4ccccc34)c2c1,n,n,u,u,13µM,u
Cn1cccc1C1NC(=O)c2c(sc3c2CCC(C(C)(C)C)C3)N1 (stereo not drawn),29,11,x,u,n,n
OCCOCCNc1ncnc2c1cnn2-c1ccc(Cl)cc1,n,n,x,3.29µM,u,u
CCOC(=O)C1(Cc2cccc(Cl)c2)CCCN(C(=O)c2cn[nH]c2)C1 (stereo not drawn),n,n,n,u,n,n
CCCCCOC(=O)Nc1nnc(CCC)s1,n,28,u,n,n,n
COc1ccc(N2C(=O)C3CCCN3C2c2ccc(Cl)cc2)cc1 (stereo not drawn),n,n,9.3µM,x,x,n
COc1ccc(NC(=O)CSc2nc(C)cc(C)n2)cc1,n,n,n,n,n,n
O=C(c1cccc(F)c1)N1CCN(C(=O)c2cc3nc(-c4ccco4)cc(C(F)(F)F)n3n2)CC1,n,n,n,u,n,n
SMILES,Shiga inhibitor,Cycloheximide cs,Pf growth 96h,Pf growth 48h,LASV entry inh,Marburg entry inh
CC(=O)c1ccc(NC(=O)C[n+]2ccccc2)cc1,n,n,u,n,x,x
CCCCOc1ccc(C(=O)NNC(=O)C2C3CCC(C3)C2C(=O)O)cc1 (stereo not drawn),72,40,n,n,n,u
CC(=O)Nc1ccc(SCC(=O)c2cc(C)n(-c3ccccc3)c2C)cc1,n,45.2,n,n,n,n
Cc1ccc(NC(=O)c2nc[nH]c2C(=O)NCCCCCNC(=O)OC(C)(C)C)cc1,x,x,u,3.3µM,x,x
Cc1ccc(CNC(=O)CNC(=S)N(Cc2ccccc2)Cc2cccnc2)cc1,n,n,u,n,u,u
COc1cccc(COc2cc3ccccc3nc2C)c1,58,17,n,n,u,u
COC(=O)c1c(-c2ccc(C)cc2)csc1NC(=S)NC(=O)c1cc(OC)cc(OC)c1,n,n,8.3µM,u,n,n
CCOc1ccc2c(c1)C(c1ccc(C)o1)=NNC(c1ccncc1)=N2,n,n,n,1.47µM,u,u
O=C(N/N=C/c1cc2ccccc2nc1Cl)/C(=C/c1cccs1)NC(=O)c1ccccc1,n,n,n,x,u,n
COc1ccccc1C(=O)Nc1ccnn1C1CCN(C(=O)c2cnsn2)CC1,n,n,u,n,u,n
Cc1ccc(-n2c3c(cc(C(=O)NCCCN4CCOCC4)c2=O)C(=O)CC(C)(C)C3)cc1,n,n,0.83µM,n,x,n
CC1CCC(NS(=O)(=O)c2ccc(Cl)s2)CC1 (stereo not drawn),x,x,n,u,n,u
Cn1cc([N+](=O)[O-])c(C(=O)N/N=C/c2ccc3c(c2)OCO3)n1,43,20,u,n,n,n
O=C(NC(=S)Nc1ccccc1Br)c1ccc2c(c1)OCO2,60,31,n,n,n,u
Nc1nonc1-n1nnc(C(=O)N/N=C/c2ccc(OCc3ccccc3)cc2)c1COc1ccc(F)cc1,n,n,u,u,x,x

# Source: PubChem BioAssay
